Bioassay records as filed in PubChem.
CSC inhib = cancer stem cell viability inhibitors, primary screen, luminescence; hit rate 1.1% among 300,000; cancer stem cell-like cells viability; inhibition, % at 7.5 µM; in the data active means inhibition above about 75%; tested in HMLE shEcad cells
SKKanGAS inh = S. pyogenes SKKanGAS growth inhibitors in kanamycin, primary screen, streptokinase expression inhibitor project, SKKanGAS strain, BacTiter-Glo luminescence; 6 h; inhibition, % at 7.5 µM; hit rate 1.3% among 300,000;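 active means mean replicate score, as percent of positive control median, at least 50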;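 further: strain carries kanamycin resistance gene driven by streptokinase promoter and grows in 40 µg/ml kanamycin; loss of luminescence reflects streptokinase promoter inhibition or plain growth inhibition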
Mdm2 MdmX PPI = inhibitors of human Mdm2-MdmX association, primary screen, cell-based, luminescence, split luciferase, SaOS-2, uHTS; inhibition, % at 8 µM; Protein Mdm4 (Homo sapiens) + E3 ubiquitin-protein ligase Mdm2 (Homo sapiens), …; SaOS-2 split-luciferase Mdm2/MdmX complementation; AID 485346, 2010; hit rate 3% among 330,000;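 active means inhibition of at least 50% at 8 µM in the primary screen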
Target sequence (O15151 whole entry, looked up): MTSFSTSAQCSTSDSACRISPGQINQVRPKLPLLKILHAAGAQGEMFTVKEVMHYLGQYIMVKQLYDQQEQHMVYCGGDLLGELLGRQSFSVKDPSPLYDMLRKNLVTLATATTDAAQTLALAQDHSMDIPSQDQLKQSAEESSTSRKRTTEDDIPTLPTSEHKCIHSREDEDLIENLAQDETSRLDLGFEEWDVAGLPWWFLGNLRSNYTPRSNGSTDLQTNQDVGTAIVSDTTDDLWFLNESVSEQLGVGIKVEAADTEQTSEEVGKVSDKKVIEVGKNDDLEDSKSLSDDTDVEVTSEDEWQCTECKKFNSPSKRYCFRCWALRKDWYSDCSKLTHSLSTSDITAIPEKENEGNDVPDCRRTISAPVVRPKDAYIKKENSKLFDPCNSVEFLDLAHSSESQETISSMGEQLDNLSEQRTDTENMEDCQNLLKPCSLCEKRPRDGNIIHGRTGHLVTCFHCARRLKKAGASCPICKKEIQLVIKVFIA
Target sequence (Q00987 whole entry, looked up): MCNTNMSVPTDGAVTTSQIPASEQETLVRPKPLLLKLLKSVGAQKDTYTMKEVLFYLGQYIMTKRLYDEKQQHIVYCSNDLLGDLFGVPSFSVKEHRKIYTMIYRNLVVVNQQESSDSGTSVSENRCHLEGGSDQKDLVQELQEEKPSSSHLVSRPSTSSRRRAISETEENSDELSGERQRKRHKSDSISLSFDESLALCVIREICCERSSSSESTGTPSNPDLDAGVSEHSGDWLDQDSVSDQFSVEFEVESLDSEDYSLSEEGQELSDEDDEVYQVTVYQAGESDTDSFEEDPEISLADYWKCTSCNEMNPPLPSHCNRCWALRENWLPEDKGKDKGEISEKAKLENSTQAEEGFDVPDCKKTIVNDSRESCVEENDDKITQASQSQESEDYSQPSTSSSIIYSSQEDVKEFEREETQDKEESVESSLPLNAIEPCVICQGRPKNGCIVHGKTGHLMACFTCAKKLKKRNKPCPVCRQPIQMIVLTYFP
MPTP block = mitochondrial permeability transition pore inhibitors, primary screen, biochemical, isolated mouse mitochondria, absorbance. Ca2+ swelling absorbance, 30 min. inhibition, % at 10 µM. hit rate 1.4% among 360,000. AID 602449, 2012;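 active means inhibition of 50% or more, scaled per plate between neutral and stimulator controls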
Beta cell apopt = inhibitors of cytokine-induced beta cell apoptosis, primary screen, luminescence | INS-1E cytokine-induced death, ATP luminescence, 48 h; percent of positive-control rescue, neutral wells zero | protection from apoptosis, % (concentration not given with the values) | hit rate 0.8% among 300,000;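 active means Every replicate reaches about 75%, or at least half do and their mean reaches it too, limit read from the data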;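 further: higher means more ATP so stronger rescue from cytokine killing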
Calb FLC = C. albicans growth inhibition with fluconazole, primary screen, CaCi-2 strain, Alamar Blue fluorescence. C. albicans CaCi-2 (fluconazole-resistant clinical isolate) + fluconazole, 48 h. growth inhibition, % (test concentration not listed). hit rate 0.57% among 300,000. AID 1979, 2009;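 active means growth inhibition above about 58% in most replicates, limit read from the data, passing the limit was not always enough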;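 further: all wells also contain fluconazole at 8 µg/ml as a sub-toxic cotreatment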
Mdm2-MdmX conf = Mdm2-MdmX complex disruptors, retested hits, confirmation, luminescence, single concentration | inhibition, % at 8 µM | shares compounds with Mdm2 MdmX PPI | Mdm2-MdmX binding, luminescent assay | hit rate 55% among 10,000; in the data active means inhibition above about 40%
Full FLuc ctr = full-length luciferase signal inhibition, confirmation, counter-screen for Mdm2/MdmX interaction inhibitor project, cell-based, single concentration, SaOS-2 | inhibition, % at 8 µM | shares compounds with Mdm2 MdmX PPI | SaOS-2 full-length luciferase counterscreen, luminescence | hit rate 77% among 6,200;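 active means mean inhibition at 8 µM reaching about 37%, which flags the compound as non-specific, limit read from the data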;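 further: p53-null SaOS-2 cells with luciferase driven by a doxycycline-inducible promoter; compound on cells about two nights before reading with doxycycline added after day one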
Numbers stand for hits. This is a sample that favours compounds with a hit; in the whole collection about 5.4% have one here.

`O=C(Oc1ccc2ccc(=O)oc2c1)c1ccco1` gave CSC inhib inactive, SKKanGAS inh inactive, Mdm2 MdmX PPI inactive, MPTP block inactive, Beta cell apopt inactive and Calb FLC inactive.
For CSCC[C@H](NC(=O)c1cccs1)C(=O)N1CCC2(CC1)NCCc1[nH]cnc12 the results were CSC inhib inactive, SKKanGAS inh inactive, Mdm2 MdmX PPI inactive, MPTP block inactive, Beta cell apopt inactive and Calb FLC inactive.
Screening O=C(c1cccc(Oc2ccc([N+](=O)[O-])cc2)c1)N1CCOCC1 returned CSC inhib inactive, SKKanGAS inh inactive, Mdm2 MdmX PPI inactive, MPTP block inactive, Beta cell apopt inactive and Calb FLC inactive.
Screening COc1ccc([C@@H]2[C@@H]3C(=O)N(C(C)(C)C)C(=O)[C@@H]3[C@]3(Cc4ccccc4)C(=O)N(c4ccc(C(F)(F)F)cc4)C(=O)N23)cc1 returned CSC inhib inactive, SKKanGAS inh inactive, Mdm2 MdmX PPI 85, MPTP block inactive, Beta cell apopt inactive, Calb FLC inactive, Mdm2-MdmX conf 90 and Full FLuc ctr inactive.
`Oc1c(Cl)cc(Cl)cc1/C=N/Nc1ncc(Br)cn1` gave CSC inhib inactive, SKKanGAS inh inactive, Mdm2 MdmX PPI 67.1, MPTP block inactive, Beta cell apopt 85.5, Calb FLC inactive, Mdm2-MdmX conf 69.2 and Full FLuc ctr inactive.
`CC1(C(=O)NS(=O)(=O)c2ccc(Cl)cc2)CCN1C(=O)Cc1cc(F)ccc1F` (stereo unspecified) gave MPTP block inactive.
Screening ClC1=C(Cl)C(Cl)=C(Cl)C1=C/C=C/c1ccccc1 returned CSC inhib 103.4, SKKanGAS inh inactive, Mdm2 MdmX PPI 100.2, MPTP block inactive, Beta cell apopt 116.3, Calb FLC inactive, Mdm2-MdmX conf 99.4 and Full FLuc ctr inactive.
`Cc1[nH]c2ccccc2c(=O)c1C(=O)/C=C/c1ccccc1` gave CSC inhib inactive, SKKanGAS inh inactive, Mdm2 MdmX PPI 100.3, MPTP block inactive, Beta cell apopt inactive, Calb FLC inactive, Mdm2-MdmX conf 99.6 and Full FLuc ctr 51.8.
For CCOC(=O)c1cnc(-n2nc(C)cc2C)nc1NNc1nc(-c2ccccc2)cc(-c2ccccc2)n1 the results were CSC inhib 128, SKKanGAS inh 105, Mdm2 MdmX PPI 63, MPTP block inactive, Beta cell apopt 118, Calb FLC inactive, Mdm2-MdmX conf 72 and Full FLuc ctr inactive.
Cc1ccc(C(=O)Nc2ncccc2C)o1 was read as MPTP block inactive.
For COc1c(C(=O)Nc2ccc(Br)cn2)ccc2ccccc12 the results were CSC inhib inactive, SKKanGAS inh inactive, Mdm2 MdmX PPI inactive, MPTP block inactive, Beta cell apopt inactive and Calb FLC inactive.
CCOc1ccc(N(CC(=O)NC2CCCCC2)C(=O)CSc2nnc(COc3ccccc3)o2)cc1 was read as CSC inhib inactive, SKKanGAS inh inactive, Mdm2 MdmX PPI 55, MPTP block inactive, Beta cell apopt inactive, Calb FLC inactive and Mdm2-MdmX conf inactive.
Screening COC(=O)c1ccccc1NC(=O)C1CCN(S(=O)(=O)c2cc(C)ccc2OC)CC1 returned CSC inhib inactive, SKKanGAS inh inactive, Mdm2 MdmX PPI inactive, MPTP block inactive, Beta cell apopt inactive and Calb FLC inactive.
Screening COc1ccc(-n2nc(C(=O)N3CCCCC3)c3ccccc3c2=O)cc1 returned CSC inhib inactive, Mdm2 MdmX PPI inactive, MPTP block inactive and Beta cell apopt inactive.
For N/C(=N\OC(=O)CC(c1ccccc1)c1ccccc1)c1cccnc1 the results were CSC inhib inactive, SKKanGAS inh inactive, Mdm2 MdmX PPI 88.3, MPTP block inactive, Beta cell apopt inactive, Calb FLC inactive, Mdm2-MdmX conf 63.8 and Full FLuc ctr 99.6.
Screening COC(=O)c1ccc(/C=C/C(=O)c2ccc(OC)cc2)cc1 returned SKKanGAS inh inactive, Mdm2 MdmX PPI inactive, MPTP block inactive, Beta cell apopt inactive and Calb FLC inactive.
O=C(CSc1nnc(Nc2ccccc2F)s1)NCC1CCCO1 (stereo unspecified) was read as Mdm2 MdmX PPI inactive, MPTP block inactive and Beta cell apopt inactive.
